# Assay results published in PubChem BioAssay AID2551 (National Center for Advancing Translational Sciences (NCATS), 2010).
# “And” between values parts separate entries of the source, which are not always exact repeats. Identical values can stand only once. The whole screen tested about 310,000 compounds, of which about 17,000 (5.5%) were called active. Entries that show only a call come without a potency. Inconclusive results (about 11%) are left out. The call rests on the fitted dose curve; in most records, active means well fitted inhibition curve with a large enough effect; inconclusive means small, poorly fitted or top-dose-only effect, or effect the other way; inactive means no such curve, though single readings can be large or run the other way. The sample as a whole holds a higher share of actives than the screen did.
# Biological target: Nuclear receptor ROR-gamma (Mus musculus) (UniProt P51450)
# Test: qHTS for inhibitors of ROR gamma transcriptional activity; further: nearly all actives have a fitted effect of over 60% in size
# Details: Drosophila S2 Gal4-RORgamma UAS-luciferase reporter, 20 h; series mostly up to 53.6 µM
# Text: NIH Molecular Libraries Probe Production Network [MLPCN] NIH Chemical Genomics Center [NCGC] MLPCN Grant: R03 DA026211-01 Assay Provider: Dan Littman, New York University Assay Overview: The retinoic acid-related orphan receptor (ROR) gamma is a transcription factor that has a central role in the differentiation of Th17 cells, a subset of T helper cells that secrete the inflammatory cytokines IL-17, IL-17F, and IL-22. Th17 cells have been implicated in graft versus host disease, autoimmune disease and asthma. ROR gamma is induced in naive T helper cells in the presence of TGF-beta combined with IL-6, IL-21, or IL-23, and thereafter directs the expression of the Th17 lineage cytokines. To study the mechanism of action of ROR gamma, an insect cell-based assay was screened. This Drosophila Schneider cell line was stably transfected with two vectors: a gene expressing a fusion of the Gal4 DNA binding domain and ROR gamma transactivation domain under the control of the metallothionine promoter and a Photinus luciferase reporter regulated by the Gal4 binding site enhancer, UAS. […] Small molecule inhibitors of ROR gamma activity are detected by a decrease in luciferase reporter activity.
# Assay Protocol Summary: For screening, 600 cells in 4 uL/well were dispensed into white solid 1536-well plates (Grenier) using a solenoid-based dispenser. Following transfer of 23 nL compound or DMSO vehicle by a pin tool, the plates were incubated 1 hr at ambient temperature, and 1 uL/well copper sulfate (700 uM final concentration) was added. The plates were centrifuged 15 s at 1000 RPM and incubated 20 hr at ambient temperature. After addition of 1.5 uL Photinus luciferase detection reagent, the plates were incubated 10 min at ambient temperature and then read by an ViewLux (Perkin Elmer) to detect luminescence. Keywords: NIH Roadmap, MLPCN, MLI, MLSMR, qHTS, NCGC, qHTS, nuclear hormone receptor, retinoic acid-related orphan receptor, ROR gamma
# Potency means the concentration at half of the fitted maximal effect.
# Nuclear receptor ROR-gamma (Mus musculus), sequence (P51450 whole entry, looked up): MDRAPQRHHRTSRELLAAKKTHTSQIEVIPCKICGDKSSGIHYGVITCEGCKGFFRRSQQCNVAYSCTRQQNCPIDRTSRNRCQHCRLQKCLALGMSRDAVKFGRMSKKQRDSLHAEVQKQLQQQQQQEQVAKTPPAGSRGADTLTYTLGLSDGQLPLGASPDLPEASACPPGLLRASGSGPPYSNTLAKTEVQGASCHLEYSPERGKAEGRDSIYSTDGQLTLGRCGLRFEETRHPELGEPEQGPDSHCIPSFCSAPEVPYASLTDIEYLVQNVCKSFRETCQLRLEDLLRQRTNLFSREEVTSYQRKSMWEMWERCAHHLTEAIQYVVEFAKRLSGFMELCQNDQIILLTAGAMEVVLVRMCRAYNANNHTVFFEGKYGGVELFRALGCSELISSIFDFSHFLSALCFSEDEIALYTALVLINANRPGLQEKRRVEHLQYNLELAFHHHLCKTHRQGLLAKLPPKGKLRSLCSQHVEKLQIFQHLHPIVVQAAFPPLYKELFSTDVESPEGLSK
row,Structure (SMILES),Potency
1,Cc1onc(-c2c(Cl)cccc2Cl)c1C(=O)NNC(=O)c1c(-c2c(Cl)cccc2Cl)noc1C,inactive
2,Cc1coc2c1c(C)cc1oc(=O)c(CC(=O)NCC(=O)N[C@H](C(=O)O)C(C)C)c(C)c12,inactive
3,O=C(OC1CCOC1=O)c1ccc(-c2nc3ccccc3s2)s1 (centres undefined),3.55 µM (active)
4,O=C(CC(=O)N/N=C\c1ccc(F)cc1)NCCc1ccccc1,inactive
5,O=C(N/C(=C/c1ccc(Cl)cc1)C(=O)N1CCCCC1)c1ccco1,inactive
6,CSc1ccccc1OCc1cc(C(=O)N(C)CCc2c(C)n[nH]c2C)no1,inactive
7,O=C(COC(=O)c1ccccc1)Nc1ccccc1Sc1ccccc1,inactive
8,Cc1cc(C(F)F)nn1CC(=O)NC1CCCCCC1,inactive
9,COC(=O)c1cc(NC(=O)c2ccco2)ccc1N1CCOCC1,inactive
10,COCCNC(=S)Nc1cc(S(=O)(=O)N2CCOCC2)ccc1N1CCCCC1,0.891 µM (active)
11,CCOc1ccc(-n2c(SCC(=O)Nc3ccc(OC)cc3)nc3sc4c(c3c2=O)CCN(C)C4)cc1,inactive
12,Cc1cc(NC(=O)c2cccc(N3C(=O)CCC3=O)c2)no1,inactive
13,O=[N+]([O-])c1ccccc1S(=O)(=O)Nc1cccc2cccnc12,501 nM (active) and 708 nM (active)
14,Cc1ccc(NC(=S)NCc2ccccc2Cl)c(C)c1,6.31 µM (active)
15,Cc1cnc(NC(=O)CSc2nnc(C)s2)s1,inactive
16,NC(=O)c1cc(S(=O)(=O)N2CCCC2)ccc1OCc1ccc(F)cc1,inactive
17,Cc1ccc(/C=C2\SC(=S)N(CCC(=O)Nc3ccc(O)cc3)C2=O)cc1,inactive
18,CCOC(=O)C1CCCN(CCSc2ccc(C)cc2)C1 (centres undefined),inactive
19,CN(c1ccccc1)S(=O)(=O)c1cccc(NC(=O)Cc2c(F)cccc2Cl)c1,inactive
20,Cc1cccc2[nH]c(CN(C)C(=O)C3CCC(=O)N(CCc4ccccc4)C3)nc12 (centres undefined),inactive
21,Cc1n[nH]c(=O)n1-c1ccc(C(C)C)cc1,inactive
22,CCCc1nnc(SCC(=O)Nc2ccc(C(=O)OCC)cc2)o1,inactive
23,O=C(Cc1ccc(F)cc1)N/N=C/c1ccc2c(c1)OCO2,inactive

row,Structure (SMILES),Potency
1,CCCCC(O)(CCCC)C(=O)NN(C(=O)CCl)c1ccccc1,12.6 µM (active)
2,CC(CC(=O)O)CC(=O)NNC(=O)c1cccc(Br)c1 (centres undefined),inactive
3,N=c1c2c(-c3ccccc3)c(-c3ccccc3)oc2ncn1Cc1ccco1,inactive
4,Cc1cccc[n+]1CC(=O)c1ccccc1,inactive
5,CC(=O)c1ccc(N2CCN(CC(O)c3ccccc3)CC2)cc1 (centres undefined),inactive
6,Cc1ccc(S(=O)(=O)Nc2nc(C)cc(N/N=C/c3ccc(O)cc3)n2)cc1,inactive
7,O=c1c2ccccc2nc(N/N=C/c2ccccc2)n1O,11.2 µM (active)
8,C=CCC(Nc1ccccc1)c1cccc(OC)c1OC (centres undefined),inactive
9,COc1ccc(OC)c(CCNC(=O)c2nn(C)c3c2CS(=O)(=O)c2ccccc2-3)c1,inactive
10,CN(c1ccccc1)S(=O)(=O)c1cc(C(=O)Nc2nc3ccccc3[nH]2)ccc1Cl,2.82 µM (active)
11,C/C(=N\NC(=O)CCn1nc(C)cc1C)C(C)(C)C,11.2 µM (active)
12,C=CCCN(Cc1ccccc1)S(=O)(=O)c1ccccc1Br,inactive
13,Cc1cccc(OCC(=O)NC(=S)Nc2ccccc2N2CCOCC2)c1,11.2 µM (active)
14,COc1ccc(N2C(=O)CC(SC(C)C)C2=O)cc1 (centres undefined),inactive
15,CCC(NC(=O)c1cc(COc2ccc(F)c(F)c2)on1)c1ccncc1 (centres undefined),inactive
16,CCOC(=O)C1=C(c2ccccc2)NC(=O)NC1c1cc(OC)c(OC)cc1OC (centres undefined),inactive
17,Cc1cc(C)cc(N(CCC#N)C(=O)CN2C(=O)NC3(CCCC3)C2=O)c1,inactive
18,Cc1ccc(CNC(=O)Cc2cn(C)c3ccccc23)cc1,inactive
19,Cn1c(=O)[nH]c(=O)c2c1nc(N1CCN(C(c3ccccc3)c3ccccc3)CC1)n2CCO,inactive
20,NCCCCCC(=O)N/N=C/c1ccc2nccnc2c1,inactive
21,CC(=O)c1cccc(NC(=O)c2cc(C)nn2-c2ccccc2)c1,inactive
22,CCc1c(C)nc(SCC(=O)NC2CCCC2)[nH]c1=O,inactive
23,OC(CNCCc1ccc(Cl)cc1Cl)COc1ccccc1 (centres undefined),inactive

row,Structure (SMILES),Potency
1,CNC(=S)N/N=C/c1ccc(OCc2ccccc2)c(Br)c1,1.26 µM (active)
2,O=[N+]([O-])c1ccccc1/C=N/n1c(COc2ccccc2)n[nH]c1=S,inactive
3,O=C(CCCO)N/N=C/c1cc(Br)ccc1O,3.98 µM (active)
4,COc1cc(/C=C/C2=CC(C)(C)NC(=S)N2)cc(OC)c1OC,3.55 µM (active)
5,Cc1ccc(NC(=O)c2cccnc2C(=O)Nc2ccc(C)cc2)cc1,inactive
6,Cc1occc1C(=O)NNC(=S)NCC(C)C,inactive
7,COc1ccccc1C1CCN(C(=S)Nc2ccc(Br)cc2)CC1,5.01 µM (active)
8,O=C(Nc1c2c(nn1-c1ccccc1)CS(=O)(=O)C2)C1CCCC1,inactive
9,CC1=C(C(=O)NC2CC(C)(C)Cc3c2cnn3-c2ccc(C)cc2)OCCO1 (centres undefined),inactive
10,C=CCn1c(CCc2ccc(OC(C)C)cc2)n[nH]c1=S,inactive
11,Cc1cc(CN(C)C(=O)c2cc(COc3ccc(C)c(C)c3)on2)n[nH]1,inactive
12,c1ccc2c(c1)CCc1snnc1-2,inactive
13,CCc1ccc(C(=O)COC(=O)c2ccco2)cc1,inactive
14,COc1ccc(CCOC(=O)CNC(=O)c2ccc(Cl)cc2Cl)cc1,inactive
15,COc1ccccc1OC(C)C(=O)Nc1ccc(S(=O)(=O)Nc2nccs2)cc1 (centres undefined),inactive
16,COc1ccc(CCNS(=O)(=O)c2ccc(Cl)s2)cc1OC,inactive
17,COc1ccc(C(=O)Nc2c(N)nc(SCC(=O)Nc3ccc(C(C)=O)cc3)[nH]c2=O)cc1,inactive
18,Cn1c(=O)c2c(nc(NCc3ccccc3)n2CC(N)=O)n(C)c1=O,inactive
19,N#C/C(C(=O)N1CCOCC1)=C1/SC(Cc2ccc(F)cc2)C(=O)N1c1ccccc1 (centres undefined),inactive
20,N#Cc1c(-c2ccccc2)cc(-c2ccccc2)nc1SCC(=O)O,inactive
21,Cc1cccc(C(=O)NNC(=O)c2cccc([N+](=O)[O-])c2)c1,inactive
22,CSCC[C@H](NC(=O)N1CCn2c1nc1ccccc12)C(=O)NC1CCCCC1,inactive
23,CCOC(=O)c1ccc(NC(=O)c2ccc(NC(=O)C3CCCO3)cc2)cc1 (centres undefined),inactive
